# From PubChem BioAssay AID2451 (National Center for Advancing Translational Sciences (NCATS), 2010)
# Out of some 290,000 compounds screened, about 2,100 (0.72%) were called active. A call without a number means that no potency is given here. Inconclusive results (about 4%) are left out. Calls follow the shape of the dose curve; as a rule, active = well fitted inhibition curve with a large enough effect; inconclusive = small, poorly fitted or top-dose-only effect, or effect the other way; inactive = flat fitted curve, though single readings scatter. The sample as a whole holds a higher share of actives than the screen did.
# Target: Fructose-bisphosphate aldolase (Giardia intestinalis (strain ATCC 50803 / WB clone C6)) (UniProt A8B2U2)
# Sequence (A8B2U2 whole entry, looked up): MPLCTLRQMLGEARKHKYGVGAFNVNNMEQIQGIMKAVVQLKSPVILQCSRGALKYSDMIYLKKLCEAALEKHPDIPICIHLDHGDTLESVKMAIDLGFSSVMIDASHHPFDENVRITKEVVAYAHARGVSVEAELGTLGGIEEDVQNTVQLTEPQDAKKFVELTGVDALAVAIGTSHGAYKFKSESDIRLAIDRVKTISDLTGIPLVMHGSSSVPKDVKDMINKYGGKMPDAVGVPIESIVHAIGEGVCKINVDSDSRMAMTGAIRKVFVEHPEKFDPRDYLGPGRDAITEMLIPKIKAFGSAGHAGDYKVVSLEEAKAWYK
# Test: qHTS Assay for Inhibitors of Fructose-1,6-bisphosphate Aldolase from Giardia Lamblia; also: nearly all actives have a fitted effect of over 55% in size
# Settings: purified Giardia FBPA; series mostly up to 59.6 µM
# Summary of the method: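 Giardia FBPA (40 nM reagent) was preincubated 10 min at RT with compound (up to 57.5 uM final), then substrate plus GAPDH/TPI/NAD/arsenate coupling system with diaphorase/resazurin was added; resorufin fluorescence (525/598 nm) was read after 20 min.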
# Potency is read from the fitted curve at half-maximal effect.
row,SMILES,Potency
1,COc1ccccc1CN1CCN(C(=O)Cc2ccccc2)CC1,17.8 µM (active)
2,COc1ccccc1CN1CCN(Cc2cc(OC)c(OC)cc2OC)CC1,25.1 µM (active)
3,COc1ccc(NC(=O)C(CC(C)C)NC(=O)C2CCC(C)CC2)cc1 (stereo not drawn),inactive
4,CCN1C(=O)c2cccc3c(N)ccc1c23,0.354 µM (active)
5,O=C(N/N=C/c1ccco1)c1ccc(C(=O)N/N=C/c2ccco2)o1,inactive
6,O=C(COC(=O)Cc1ccc(F)cc1)Nc1cc(S(=O)(=O)N2CCOCC2)ccc1N1CCCC1,inactive
7,CN1CCN(S(=O)(=O)c2ccc(NC(=S)NC(=O)C3CC3)cc2)CC1,inactive
8,COCn1c(C(O)c2ccccc2)cc2ccccc21 (stereo not drawn),inactive
9,CC(C)(c1ccccc1)c1ccc(OCCN2CCCC2)cc1,22.4 µM (active)
10,Oc1ccc2ccccc2c1N=Nc1nccs1,12.6 µM (active)
11,O=C(NCCN1CCN(C(=O)c2cccc([N+](=O)[O-])c2)CC1)C(=O)NCc1ccc(Cl)cc1,inactive
12,C=CCSc1nc2c(c(=O)[nH]c(=O)n2C)n1Cc1ccccc1,inactive
13,O=C(NCc1ccccn1)c1ccc2nc(-c3ccco3)c(-c3ccco3)nc2c1,2.81 µM (active)
14,Cc1nn(C)cc1N1C(=O)c2cccc3c(N)ccc(c23)C1=O,inactive
15,CC1(C)Cc2ccccc2/C(=C/C(=O)c2ccccc2)N1,inactive
16,COCCNC(=S)Nc1cc(S(=O)(=O)N2CCOCC2)ccc1N1CCCCC1,2.81 µM (active)
17,CCCCC(=O)N/N=C/c1c(O)n(-c2ccccc2)c(=O)[nH]c1=O,8.89 µM (active)
18,CC(=O)c1ccc(NC(=O)CCc2nnc3ccc(NCc4ccco4)nn23)cc1,inactive
19,CCCc1nc2ccccc2c(=O)n1NC(=O)c1c(O)c2ccccc2[nH]c1=O,inactive
20,COc1c(O)c2c(=O)cc(OC)c3c4c(OC)cc(=O)c5c(O)c(OC)c6c(c(c1C[C@@](C)(O)[C@H]6C(C)=O)c23)c54,inactive
21,O=C(CN1C(=O)c2ccccc2C1=O)NCc1ccc(C(=O)O)cc1,inactive
22,COc1ccccc1CN1CC2(CCN(S(=O)(=O)c3ccccc3)CC2)C1,inactive
23,N=c1ccccn1Cc1ccccc1,inactive

row,SMILES,Potency
1,O=C(NC(=S)N1C[C@H]2C[C@H](C1)c1cccc(=O)n1C2)c1ccc(F)cc1,7.94 µM (active)
2,CCN(CC(=O)Nc1cccc(S(N)(=O)=O)c1)Cc1nc2ccccc2c(=O)[nH]1,inactive
3,COc1cc(CN2CC(C)CC(C)C2)cc([N+](=O)[O-])c1O (stereo not drawn),inactive
4,Cc1ccc(NC2(C#N)C(=O)Nc3ccccc32)cc1 (stereo not drawn),inactive
5,COc1ccc(S(=O)(=O)NCCc2c[nH]c3ccccc23)cc1OC,inactive
6,CC(=O)N[C@@H](C)C(=O)N1CCC(n2nccc2NC(=O)CCCc2ccccc2)CC1,inactive
7,O=C(Nc1ccccc1Cl)O/N=C(/c1ccccc1)c1ccccn1,15.8 µM (active)
8,Cn1c(=O)n(C)c2cc(S(=O)(=O)Nc3ccc(F)cc3)ccc21,inactive
9,Cc1ccccc1NC(=O)C1CCCN(C(=O)NCc2ccccc2)C1 (stereo not drawn),inactive
10,COc1ccc(CNc2nc3c(c(=O)[nH]c(=O)n3C)n2Cc2ccccc2)cc1,inactive
11,C=CCNC(=S)/N=c1/ccccn1Cc1ccccc1,14.1 µM (active)
12,COc1cccc(OC)c1C(=O)Nc1ccc2c(c1)n(C)c(=O)n2C,inactive
13,CCOC(=O)C1(Cc2cccc(OC)c2)CCCN(C(=O)CCSC)C1 (stereo not drawn),inactive
14,O=C(O)c1c(NC(=O)N2CCCC2)sc2c1CCCC2,inactive
15,CCNC(=O)N1CCCC(C(=O)c2ccc(-c3ccccc3)cc2)C1 (stereo not drawn),inactive
16,CC(=O)Nc1cccc(Nc2nc(-c3cccs3)nc3ccccc23)c1,inactive
17,Cc1ccc(C(=O)O/N=C(\N)c2ccccn2)cc1Cl,inactive
18,Cc1cc(F)ccc1NC(=S)NCCc1ccccc1,inactive
19,COc1cc(CN2CCN(Cc3ccc(C)cc3)CC2)c([N+](=O)[O-])cc1OC,5.61 µM (active)
20,Fc1ccc(-c2ccc(NCCN3CCOCC3)nn2)cc1,inactive
21,O=C(Nc1ccncc1)Nc1ccc(F)cc1,inactive
22,O=c1nc(N/N=C/c2ccco2)cn[nH]1,17.7 µM (active)
23,CCOC(=O)c1cc(Sc2ccccc2N)cc(C(=O)OCC)n1,inactive

row,SMILES,Potency
1,Cc1cccc(-n2c(O)c(C=Nc3ccccc3N)c(=O)[nH]c2=O)c1,inactive
2,CCOc1cccc(NC(=O)C2CCCN(S(=O)(=O)c3ccc(OC)cc3)C2)c1 (stereo not drawn),inactive
3,O=C(Nc1ccc(O)cc1)c1ccc(NC(=O)c2ccco2)cc1,inactive
4,Cc1cccc(NC(=O)CSc2nc3[nH]ncc3c(=O)[nH]2)c1,inactive
5,CC(C)CCNC(=O)c1ccc2c(Cl)c3c(nc2c1)CCC3,inactive
6,Cc1cc(=O)[nH]c(SCC(=O)Nc2ccc(Br)cc2)n1,inactive
7,Cc1ccc(CC2CC(=O)N(c3nc(C)cc(C)n3)C2=O)cc1 (stereo not drawn),inactive
8,COc1ccc(CNC(=O)[C@H](Cc2c[nH]c3ccccc23)NC(C)=O)cc1OC,inactive
9,CC(C)CN(Cc1c(O)ccc2c(=O)c(-c3ccccc3)coc12)CC(C)C,inactive
10,COc1ccccc1C1C(C(N)=O)=C(C)Nc2nc(CCCO)nn21 (stereo not drawn),inactive
11,Cc1cc(S(=O)(=O)c2cc3ccc(O)c(C)c3oc2=O)ccc1F,inactive
12,CCS(=O)(=O)c1cc([N+](=O)[O-])c(Sc2ccccc2N)s1,15.8 µM (active)
13,Cc1cc(NC(=O)CCN2CCN(Cc3ccccc3)CC2)ccc1Br,inactive
14,CCOC(=O)[C@@H]1[C@H]2COc3cc(OC)ccc3[C@@H]2N2C(=O)N(c3cccc(C)c3)C(=O)[C@@]12C,inactive
15,COC(=O)CC1=NN(c2nc(C)cc(C)n2)C(=O)C1,5.61 µM (active)
16,COc1ccc(CNC(=O)c2ccc(Br)s2)cc1OC,inactive
17,COC(=O)N1CCC2(CCCN(Cc3ccccc3OC)C2)CC1,inactive
18,S=C(c1ccccc1)N1CCCC1,inactive
19,CCc1ccc(NC(=O)C(=O)NNC(=O)c2cccs2)cc1,inactive
20,CC(C)NC(=O)C(=O)N/N=C/c1ccco1,inactive
21,COc1cc(NC(=O)C2=CC(c3ccc(C)cc3)=NS(=O)(=O)N2C)cc(OC)c1OC,inactive
22,O=C(NCc1ccccn1)c1cc(Br)ccc1Cl,inactive
23,COc1ccc(NC(=O)c2cc(-c3cc(OC)c(OC)c(OC)c3)nc3ccccc23)c(OC)c1,inactive

row,SMILES,Potency
1,CC1C(=O)N(Cc2ccccc2)c2ccccc2N1C(=O)c1ccccc1 (stereo not drawn),inactive
2,Cc1cc(C)cc(NC(=O)C2CCN(c3nc(C)cc(C)n3)CC2)c1,inactive
3,O=C(CN1CCN(Cc2ccccc2)CC1)Nc1ccc(F)c(F)c1,20 µM (active)
4,CCCNC(=O)c1ccc(N2CCC3(CC2)CC(c2ccc(Cl)cc2)=NO3)c([N+](=O)[O-])c1,inactive
5,Cc1ccc(SCCSc2ncccn2)cc1,inactive
6,COc1ccc(Cl)cc1NC(=O)c1cccc(N2C(=O)C3CC=CCC3C2=O)c1 (stereo not drawn),inactive
7,CNC(=S)NNC(=O)c1cccn(Cc2ccccc2)c1=O,inactive
8,CCCc1nc2ccccc2c(=O)n1/N=C/c1ccc(O)c(O)c1,2.51 µM (active)
9,Cn1c(SCC(=O)N/N=C/c2ccc(O)c(O)c2)nc2ccccc21,inactive
10,O=C(/C=C/c1ccco1)NC(=S)Nc1ccccc1Br,inactive
11,Oc1[nH]c2ccc(Br)cc2c1N=Nc1nn[nH]n1,15.8 µM (active)
12,CN1C(=O)/C(=C\c2ccc(-c3ccccc3)o2)SC1=S,4.46 µM (active)
13,CCN(CC(=O)Nc1ccc(Cl)c(S(=O)(=O)N(C)C)c1)Cc1nc2ccccc2c(=O)[nH]1,inactive
14,CC[C@]1(c2ccccc2OC)C(=O)N(C(=O)OC)N1C(=O)OC,inactive
15,C=CCCN(C(Cc1ccccc1)C(=O)OC)S(=O)(=O)c1cc(Br)ccc1Br (stereo not drawn),inactive
16,O=C(CCC(=O)n1ncc2ccccc21)NCc1ccccc1Cl,inactive
17,Cc1cc(OCCN2CCCC2)ccc1C(C)C,inactive
18,N#CC1=C(N)Oc2n[nH]c(CSc3ccccc3)c2C12C(=O)Nc1ccccc12 (stereo not drawn),inactive
19,Cc1cc(C)n(-c2ccc3nncn3n2)n1,inactive
20,COc1ccccc1/C=N/N1CCN(Cc2ccccc2Cl)CC1,inactive
21,OCCN1CCN(C(=S)c2ccc(-c3ccccc3)cc2)CC1,11.2 µM (active)
22,CCOc1ccc(-n2c(SCC(=O)Nc3cc(C(=O)O)ccc3Cl)nc3ccccc3c2=O)cc1,inactive
23,Cc1ccc(-n2c(SCC(=O)N3CCC(C(=O)O)CC3)nc3ccccc3c2=O)cc1C,inactive

row,SMILES,Potency
1,Cc1cccc(S(=O)(=O)N2CN(CC3CCCO3)c3nc4ccccc4nc32)c1 (stereo not drawn),inactive
2,O=c1[nH]c(=O)n(-c2ccccc2)c(O)c1C=NC12CN3CN(CN(C3)C1)C2,inactive
3,O=C(O)C(c1ccccc1)N1C(=O)/C(=C\c2ccc(-c3cccc(Cl)c3)o2)SC1=S (stereo not drawn),inactive
4,N#CC1=C(N)Oc2[nH]c(=S)[nH]c(=O)c2C12C(=O)Nc1ccccc12 (stereo not drawn),6.29 µM (active)
5,O=C(NC(=S)Nc1ccc(S(=O)(=O)N2CCOCC2)cc1)c1ccccc1[N+](=O)[O-],inactive
6,CN1C(=O)c2cccc3c(N)ccc(c23)C1=O,inactive
7,CC(C)CCn1c(=O)c2c(nc3n2CCCN3Cc2ccccc2)n(C)c1=O,inactive
8,COc1ccccc1CC(=O)Nc1ccc(S(=O)(=O)N2CCCC2)cc1,inactive
9,CCOCCOC(=O)C1=C(C)NC(=O)NC1c1ccc2c(c1)OCO2 (stereo not drawn),inactive
10,O=C(NC(=S)Nc1ccc(Cl)cc1Cl)C1CC1,inactive
11,O=C(c1ccccc1)N1CCN(C(=O)c2cc3nc(-c4ccccc4)cc(C(F)(F)F)n3n2)CC1,inactive
12,CN=C1S/C(=C\c2ccc(Sc3ccc(Cl)cc3)o2)C(=O)N1C,inactive
13,Nc1ccccc1Sc1ccc(C(F)(F)F)cc1[N+](=O)[O-],inactive
14,Cc1cc(C)c2c(=O)[nH]c(SCC(=O)Nc3ccc(Br)cc3)nc2n1,31.6 µM (active)
15,Cn1nccc1C(=O)N1CCCC(C(=O)c2ccc(Oc3ccccc3)cc2)C1 (stereo not drawn),inactive
16,O=C(CNC(=O)Cc1ccccc1)N=Nc1c(O)[nH]c2ccc(Br)cc12,inactive
17,O=C(NC(c1ccccc1)c1ccccc1)N1CCN(CCO)CC1,inactive
18,Cn1c(=O)[nH]c(=O)c2c1[nH]c(=S)n2Cc1ccccc1,8.91 µM (active)
19,O=C(c1ccccc1)N1N=C(c2ccccc2O)CC1c1ccc(Br)cc1 (stereo not drawn),inactive
20,CN(Cc1ccccc1)C(=O)c1cccc(C(=O)N(C)Cc2ccccc2)c1,inactive
21,CN1C2C=C(N(C(=O)c3ccc(Cl)cc3)c3ccccc3)CC1CC2 (stereo not drawn),inactive
